A selection: hits, their analogues and other compounds. The true share with any hit is near 2.8%.
POLH inh = inhibitors of human DNA polymerase eta; Q9Y253; recombinant Pol eta, fluorescent DNA replication assay; Potency, µM (highest dose often 114 µM), without a hit: at the highest dose activity change, negative = inhibition, most hits filed as inhibitors; 1.2% of 390,000 active; note: potency is the fitted concentration of half-maximal effect; % is set by controls: 0 for no effect and ±100 for the full control effect
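Pol eta at 10 nM preincubated with compounds 15 min at room temperature; reaction started with fluorescent substrate (50 nM final) and read kinetically at 0 and 10 min.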
POLB inh = blocks human DNA polymerase beta activity. P06746. Pol beta primer extension/strand displacement, fluorescence kinetic. Potency, µM (series often up to 114 µM), inactives show at the top dose activity change, negative = inhibition, actives largely listed as inhibitors. 1.3% of 340,000 active. AID 485314; note: potency is the fitted concentration of half-maximal effect; % is set by controls: 0 for no effect and ±100 for the full control effect
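Human Pol beta at 10 nM; strand-displacement substrate 50 nM final. Compound exposure 15 min at room temperature before start, reaction 10 min at room temperature.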
PI5P4K alpha inh = PI5P4K alpha (human) kinase inhibition. P48426. PI5P4Kalpha enzyme, ADP-Glo luminescence, 60 min; active compounds read low. max response, %. 1.2% of 330,000 active; active = max response of -50% or lower; inconclusive = between -30% and -50%; inactive = -30% or higher; note: value at the top dose of about 77 µM; % is set by controls: 0 for no effect and ±100 for the full control effect
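ADP-Glo luminescence end-point read after a 60 min room-temperature kinase reaction of PI5P4Kalpha plus substrate, initiated with ATP at 5 microM final. Buffer: 0.038 M HEPES pH 7.4, EGTA, 0.1% CHAPS, 5% DMSO.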
POLK inh = inhibitors of human DNA polymerase kappa | Q9UBT6 | purified Pol kappa, fluorescent DNA synthesis assay, 10 min | Potency, µM (doses to about 107 µM), inactives show at the top dose activity, negative = inhibition, usual class: inhibitors | 0.53% of 400,000 active; note: potency is the fitted concentration of half-maximal effect; % is set by controls: 0 for no effect and ±100 for the full control effect
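Inhibition of 10 nM Pol kappa is measured by a fluorescent read-out at 0 and 10 min following addition of 50 nM substrate (final), with a 15-min room-temperature compound preincubation.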
POLI inh = blocks human DNA polymerase iota activity; 1% of 390,000 active; Pol iota fluorescent replication assay, 10 min; Potency, µM (doses to about 115 µM), without a hit: at the highest dose activity, negative = inhibition, usual class: inhibitors; Q9UNA4; note: potency is the fitted concentration of half-maximal effect
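Fluorescent replication assay read twice, at 0 min and 10 min after adding 50 nM (final) substrate. Enzyme (10 nM) and compounds were first incubated 15 min at room temperature; enzyme-free buffer wells were negative controls.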
WRN helicase inh = WRN helicase (human) inhibition | Q14191 | WRN helicase unwinding, fluorescent forked duplex, kinetic | Potency, µM (highest dose often 114 µM), for the others: top-dose activity change, negative = inhibition, most hits filed as inhibitors | 0.46% of 360,000 active; note: potency is the fitted concentration of half-maximal effect; % is set by controls: 0 for no effect and ±100 for the full control effect; nearly all actives have a fitted effect of over 55% in size
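Screening of the MLSMR collection measured strand separation of a quenched forked DNA duplex (100 nM) by 20 nM WRN with 2 mM ATP, all final. Compounds were preincubated with enzyme 15 min at room temperature.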
An asterisk follows results filed as active; ? = inconclusive; · = no result shown; ! = repeats disagree; [ ] = dose if it differs, or a comment. Unless noted, calls come from the whole dose curve; as a rule, active = well fitted curve in the direction sought with a large enough effect; inconclusive = small, poorly fitted or top-dose-only effect, or another doubt; inactive = no such curve, though single readings can be large; an effect the other way counts as inactive or inconclusive.

SMILES | POLH inh | POLB inh | PI5P4K alpha inh | POLK inh | POLI inh | WRN helicase inh
CNC(=O)CSc1nc2sccc2c(=O)n1-c1ccccc1 | 3% | -2% | ? | -14% | 71% | -5%
O=C(O)c1ccccc1-c1nc2ccccc2n1-c1ccccc1 | -11% | 0% | 1 | -26% | 3% | -26%[57.1 µM]
O=C(/C=C/c1ccc(O)c(O)c1)O[C@H]1C[C@@](O)(C(=O)O)CC(O)C1O (stereo partly drawn) | · | · | · | -10%[60.1 µM] | · | ·
COc1ccccc1C(=O)NC(=O)CSc1nnc(SC)s1 | -13% | · | 6 | -1% | 17% | -8%
CCNc1ccc(Br)cc(C(=O)/C=C/c2ccccc2Cl)c1=O | 79µM* | · | · | ? | ? | ?
CC(=O)Nc1ccc(S(=O)(=O)Nc2nc3ccccc3nc2Nc2ccc(O)c(C(=O)O)c2)cc1 | -9% | 15% | -23 | 79µM* | 20µM* | -12%[11.6 µM]
Clc1cc(Cl)c(OCC#CI)cc1Cl | · | · | · | 1%[19.4 µM] | · | ·
CCN(CC)c1ccc(S(=O)(=O)N2CCOCC2)cc1NC(=O)COC(=O)/C=C/c1ccco1 | -8% | · | -15 | -16% | -24% | -9%
Cc1cc(C(=O)O)ccc1-n1c(C)cc(/C=C(/C#N)C(=O)Nc2ccccc2)c1C | ? | -5% | ? | -9% | 79µM* | ?
Cc1ccccc1NC1=C/C(=N\S(=O)(=O)c2cccs2)c2ccccc2C1=O | 11µM* | 26% | -14 | -21% | 3.2µM* | -12%[57.1 µM]
CCCCOc1ccc(-c2nc(/C=N/c3nccs3)c(O)o2)cc1 | -4% | -1% | 4 | -14% | 12% | -6%
CCCc1nc2ccccc2n2c(-c3ccc(C)cc3)c3c(=O)n(C)c(=O)n(C)c3c12 | -8% | 13% | · | -8% | -20% | ·
O=C1OC2(c3ccc(O)cc3Oc3cc(O)ccc32)c2ccccc21 | · | · | · | 30µM* | · | ·
CC(C)=CCc1cc([C@@H]2CC(=O)c3ccc(O)c(CC=C(C)C)c3O2)ccc1O | -24% | · | -100* | -11% | 10% | -3%
CC1=C(C(=O)OCc2ccc(C)cc2)C(c2cccc(F)c2F)CC(=O)N1 (stereo not drawn) | -21% | -10% | · | -23% | 13% | ·
Oc1ccc(/C=N/N(c2ccccc2)c2ccccc2)c(O)c1O | · | 5µM* | · | · | · | ·
CC(C)S(=O)(=O)c1nsc2nc(=O)c(/C=C3\C=Nc4ccccc43)c(N)n12 | 32µM* | 40µM* | -79* | ? | -12% | -11%[11.6 µM]
O=C(COc1ccc(-n2cnnn2)cc1)Nc1cccc(Cl)c1Cl | -6% | 50µM* | ? | -32% | ? | -15%
CSc1nc(C)c2c(n1)N(c1ccc(O)cc1)CC2 | 35µM* | ? | 1 | -33% | ? | -19%
O=C(N/N=C/c1cccc(Br)c1)c1ccc(Br)cc1 | -5% | 10µM* | -7 | -21% | ? | -22%
N#CC(CC(=O)OCc1ccccc1)NC(=O)OCc1ccccc1 (stereo not drawn) | -16% | · | 4 | · | · | 5%
CCOC(=O)c1ccc(CC(=O)c2oc3cc(O)ccc3c2C)o1 | -5% | 3% | · | -19% | 57% | -16%[57.1 µM]
CCC(C)c1ccccc1OCC(=O)Nc1ccc(S(=O)(=O)Nc2cc(C)on2)cc1 (stereo not drawn) | -9% | 14% | · | -12% | 13% | ·
Cc1cc(C=C2C(=O)c3ccccc3C2=O)c(C)n1-c1cccc(C(=O)O)c1 | 45µM* | ? | -16 | ? | ? | -16%
Cc1ccn2c(=O)nc(SCC(=O)Nc3ccc4c(c3)OCO4)nc2c1 | ? | · | ? | -24% | 35µM* | -35%
Cc1ccc(C2=NOC(=O)/C2=C\c2ccc(C)o2)cc1 | 79µM* | 6% | -19 | -19% | ? | ?
CC(C)(C)C(=O)Nc1cccc(OC(F)(F)C(F)Cl)c1 (stereo not drawn) | -11% | ? | -11 | -1% | 27% | -3%
Cc1ccc(C(=O)Nc2nnc(COCCO)s2)cc1 | · | · | 1 | · | · | 14%[57.1 µM]
COc1ccccc1OCCNC(=O)CCC(=O)N1CCOCC1 | -11% | · | 0 | 5% | -1% | 5%

High-throughput results deposited in PubChem by National Center for Advancing Translational Sciences (NCATS).
